Data as given in PubChem BioAssay AID2013 (Sanford-Burnham Center for Chemical Genomics, 2009).
Values joined by “and” are separate entries in the source; they are usually repeats but may differ in a detail not shown here. Equal values may be shown once. Hit rate of the full screen: of about 290,000 compounds, about 370 (0.13%) were called active. This is one part of a sample in which actives are shown more often than they occur. Potency and affinity values are given separately. A number with no mark means an inactive call.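 Rule for the calls: active = spots per cell inhibited over 60%, with over 100 cells counted and total cytoplasm intensity under 500,000; inconclusive = wells with under 100 cells, flagged as likely toxic; inactive = the rest.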

What follows are compounds tested against G-protein coupled receptor 55 (Homo sapiens) (UniProt Q9Y2T6) (assay: GPR55 antagonists blocking LPI-driven arrestin recruitment, primary screen, imaging, U2OS, beta-arrestin-GFP, LPI agonist (AID 2013;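 note: U2OS cells stably carrying GPR55 and arrestin-GFP stimulated by 5 µM LPI near EC80; imaged beta-arrestin-GFP aggregate spots per cell after agonist stimulation; plate controls were LPI-stimulated DMSO wells for no effect and DMSO wells without LPI for full effect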)). Conditions: U2OS GPR55 beta-arrestin-GFP translocation imaging, LPI antagonism; at 10 µM; stronger effect = higher value.
G-protein coupled receptor 55 (Homo sapiens), sequence (Q9Y2T6 whole entry, looked up): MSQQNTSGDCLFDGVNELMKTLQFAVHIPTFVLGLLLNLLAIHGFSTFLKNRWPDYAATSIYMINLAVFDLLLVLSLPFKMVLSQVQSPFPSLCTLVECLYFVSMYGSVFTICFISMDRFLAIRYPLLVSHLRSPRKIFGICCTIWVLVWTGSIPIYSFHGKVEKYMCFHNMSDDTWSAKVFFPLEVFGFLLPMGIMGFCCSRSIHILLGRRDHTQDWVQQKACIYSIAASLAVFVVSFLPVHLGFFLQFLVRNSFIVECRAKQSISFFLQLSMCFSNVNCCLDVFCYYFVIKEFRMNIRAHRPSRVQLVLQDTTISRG

Compound	inhibition
CCN(CC)CCN(C(=O)c1ccc2c(c1)OCCO2)c1nc2cc(C)cc(C)c2s1	9.6%
N#Cc1c(N)nc2c(c1-c1cccc(O)c1)CCCCCC2	76% (active)
O=C(O)c1cccc(COc2ccccc2Cl)c1	4.2%
O=C(NC1CCN(Cc2ccc(F)cc2)CC1)c1ccccc1	6.4%
N#C/C(=C\C=C\c1ccccc1[N+](=O)[O-])C(=O)NCc1ccccc1	11.1%
O=C(N/N=C/c1ccc(Cl)c([N+](=O)[O-])c1)c1cc(-c2ccc3c4c(cccc24)CC3)n[nH]1	76.6% (active)
O=C(NCC(=O)N(c1ccccc1)C(C(=O)NCC1CCCO1)c1ccccc1)c1ccco1 (stereo not drawn)	-16.3%
CCOC(=O)CC1C(=O)NCCN1c1nc2ccc(C)cn2c(=O)c1/C=C1\SC(=S)N(C(C)CC)C1=O (stereo not drawn)	70.2% (active)
Oc1ccc(/C=N/Nc2nc(-c3cccnc3)nc3ccccc23)c(O)c1	1.9%
N=c1c2c(ncn1CCN1CCOCC1)Oc1cc(O)ccc1C2c1ccccc1 (stereo not drawn)	16.4%
Cc1ccc(-c2csc(N(CCCN3CCOCC3)C(=O)c3ccco3)n2)cc1	21.7%
Oc1ccccc1N=Nc1nc(-c2ccccc2)c(-c2ccccc2)[nH]1	15.7%
Cc1cccc(C2(c3cccc(C)c3)OC(=O)c3ccccc32)c1	10.5%
COc1cc(NC(=O)c2cc(C)no2)cc(OC)c1OC	3.4%
CCOC(=O)c1c(N)sc(-c2ccccc2)c1C	-6.5%
CCSc1n[nH]c2nc3c(c(=O)n12)C1(CCCC1)Cc1ccccc1-3	10.3%
COc1ccc(/C=C(\C#N)C(=O)OCC(=O)Nc2ccc(-c3nc4ccc(C)cc4s3)cc2)cc1	-6.4%
O=C(NC(NC(=S)Nc1ccccc1C(=O)O)C(Cl)(Cl)Cl)c1ccco1 (stereo not drawn)	15.9%
CCN(Cc1cn2cccnc2n1)C1CCCCC1	87.7% (active)
C/C=C(\C)C(=O)N1CC2(CC(c3cccc(NC(=O)COc4ccc(Cl)cc4)c3)=NO2)C[C@@H]1C(N)=O (stereo partly drawn)	-0.1%
O=C(Nc1ccccc1)c1ccccc1Oc1ccc(C(F)(F)F)cc1[N+](=O)[O-]	5.3%
CCN(c1ccccc1)S(=O)(=O)c1ccc(Cl)nc1	-13.7%
COc1ccc(C)cc1NC(=O)CCNS(=O)(=O)c1cccc2nonc12	6.9%
COc1ccc(S(=O)(=O)Nc2ccc(S(=O)(=O)Nc3ccc(F)cc3)cc2)cc1C	17.8%

Compound	inhibition
COc1ccc(-c2csc(N(CC3CCCO3)C(=O)c3ccccc3)n2)cc1 (stereo not drawn)	0.7%
COc1cc(NC(=O)CN2C(=O)CN(C)C2=O)c(C)cc1[N+](=O)[O-]	10.3%
O=C(COc1ccccc1F)NCC(c1ccco1)N1CCCC1 (stereo not drawn)	24.1%
COc1ccc2c(C)cc(SCn3nnc4ccccc4c3=O)nc2c1	-3.7%
C#CCNC(=O)C1=C[C@@H](c2csc3ccccc23)[C@H](CCCO)[C@@H](OCC)O1	14.1%
CCOC(=O)c1c(CSc2nc(C)cc(C)c2C#N)n(C)c2cc(Br)c(OC(C)=O)cc12	1.8%
Cc1ccccc1NC(=O)CSc1nc2ccccc2o1	-27.6%
Cc1ccccc1NC(=O)CSC(N)=O	1.9%
O=C(NCc1ccccn1)c1ccc(Cl)c(S(=O)(=O)N2CCCCCC2)c1	21.3%
CCCN1C=CC(=CC=C(C#N)C#N)C=C1	52.4%
Cc1nnc(-c2cccc(Br)c2)c2cn(-c3ccccc3Cl)nc12	7.4%
ONC(=Nc1ccccc1)c1ccc(Cl)cc1	19.2%
Cc1ccc(S(=O)(=O)N(C)c2ccc(C(=O)NCc3cccnc3)cc2)cc1	11.2%
Cc1ccc(NC(=O)CSc2nnc3n2CCCCC3)cc1	4.6%
CCCCC(=O)N(Cc1ccc(F)cc1)C1CCS(=O)(=O)C1 (stereo not drawn)	-2.9%
O=C(NC1CCCC1)C(c1cccnc1)N(C(=O)c1ccco1)c1cccc(F)c1 (stereo not drawn)	-23.3%
CCOc1ccc(OCc2ccc(C(=O)N3CCCCC3)o2)cc1	18.5%
COc1cc(C(=O)NNC(=O)NC2CCCCC2)cc(OC)c1OC	8.5%
Cc1ccc(-c2csc3ncnc(Oc4cccc5ccc(C)nc45)c23)cc1	3.8%
CCCCCCCCOC(=O)c1c(CSC(=N)N)n(C)c2cc(Br)c(OC(C)=O)cc12	23.7%
N#C/C(=C/c1cn[nH]c1-c1ccc(Br)cc1)C(=O)O	3%
C1CN(c2nc(N3CCOCC3)nc(N3CCOCC3)n2)CCO1	8.7%
CCc1ccc(C(=O)NC(=S)Nc2ccc(N3CCOCC3)cc2)cc1	4.3%
CCOc1ccc(CN2CCN(CC(O)Cn3c4ccccc4c4ccccc43)CC2)cc1 (stereo not drawn)	79.4% (active)

Compound	inhibition
COCCNC(=S)N(CCc1c(C)[nH]c2ccc(Cl)cc12)Cc1cccs1	21.1%
O=C(NCc1cccnc1)C(=O)Nc1ccc([N+](=O)[O-])cc1	-2.9%
COc1ccc(-c2oc(/N=C/N3CCCC3)c(C#N)c2-c2ccc(OC)cc2)cc1	14.8%
O=C(NC1CCCCC1)Sc1ccc(Cl)cc1	-6%
O=C(COC(=O)C1CC2C=CC1C2)Nc1cccc(S(=O)(=O)N2CCOCC2)c1 (stereo not drawn)	-10.4%
Cc1cc(C)nc(Nc2n[nH]c(-c3ccccc3Cl)n2)n1	0.2%
Cc1ccc(CSCCNC(=O)c2ccc(N(C)S(=O)(=O)c3ccccc3)cc2)cc1	4.4%
Oc1ccc(-c2c(-c3ccsc3)sc3ccccc23)cc1	6.5%
COC(=O)c1sccc1NC(=S)N1CCCCC1	-4.6%
Cc1ccc(-c2ccnc3cc(C)nn23)cc1	13.3%
O=C1/C(=C\c2ccc(O)c(O)c2)C(c2ccccc2)=NN1c1ccccc1	-3.8%
O=C(O)c1ccc(NC(=S)NC(=O)c2cccc(COc3ccccc3)c2)cc1	-20.3%
O=C(c1ccccc1[N+](=O)[O-])N1CCN(Cc2ccc3c(c2)OCO3)CC1	0.2%
CCOc1ccccc1NC(=O)NCc1ccco1	11.3%
NC(=O)c1sc2nnc(-c3ccccc3)c(-c3ccccc3)c2c1N	21.8%
COc1ccc(CCNC2=NCC(C)S2)cc1 (stereo not drawn)	6.5%
COc1ccc(CN2CCN(CC(O)Cn3c4ccccc4c4ccccc43)CC2)cc1 (stereo not drawn)	50.2%
CC(C)NC(=O)C(=O)c1cn(C)c2ccccc12	-10.8%
Cc1cc(Nc2ccc(Cl)cc2)nc(NCc2ccccc2)n1	13.1%
Cc1ccc(NC(=S)N(CCCN2CCOCC2)Cc2cccs2)c(C)c1	25.2%
COc1ccc(N2CCN(C(=O)NCc3ccc(C)cc3)CC2)cc1	1%
COc1ccc(NC(=O)N2CCN(c3cccc(C(F)(F)F)c3)CC2)cc1	12.5%
N#C/C(=C\c1ccccc1Br)C(=O)NC1CC1	-17.2%
CCc1noc(C)c1C(=O)N1CC(C)OC(C)C1 (stereo not drawn)	22%

Compound	inhibition
O=C(O)c1cccc(S(=O)(=O)Nc2ccc(OCc3ccccc3)cc2)c1	1.6%
CCCCn1c(CCC(=O)O)nc2c1c(=O)[nH]c(=O)n2CCC	-0.5%
COc1ccc(C2c3c(-c4ccccc4O)n[nH]c3C(=O)N2CCc2ccc(OC)c(OC)c2)cc1 (stereo not drawn)	9.9%
CN(C)S(=O)(=O)c1ccc(N)c([N+](=O)[O-])c1	16.6%
COc1ccccc1-c1c(-c2ccc(O)cc2O)n[nH]c1C(F)(F)F	5.7%
CCOC(=O)c1c(N)sc(C(O)(C(F)(F)F)C(F)(F)F)c1-c1ccc(OC)cc1OC	22.9%
O=C(Nc1ccnc(=O)[nH]1)c1sc2ccccc2c1Cl	5.4%
CCCCNC(=O)C(Sc1ccccc1)c1ccccc1 (stereo not drawn)	-9.3%
O=C(c1ccc(O)cc1)c1ccc(C(=O)c2ccc(O)cc2)cc1	9.7% and -6%
O=C(NC1CCN(S(=O)(=O)c2ccccc2F)CC1)c1cccnc1	-8.1%
CCN=C1S/C(=C\c2cn(C(C)=O)nc2-c2ccccc2)C(=O)N1CC	-15.2%
Cc1ccc(SCC(=O)N(C)C2CCS(=O)(=O)C2)cc1 (stereo not drawn)	-5.3%
Cn1nc(C(=O)NCc2ccco2)c2ccccc2c1=O	-3.1%
CSc1nc2ccc(S(=O)(=O)N3CCCCC3)cc2s1	10.7%
Cc1ccc(N2CN(CCc3ccccc3)CNC2=S)cc1	5%
COC(=O)c1cc(C#N)c(Oc2ccc(F)cc2)nc1C	20.6%
CCCCNC(=O)N1c2ccccc2CC1C (stereo not drawn)	7.4%
COc1ccc(C2CCCN2CC(O)COc2ccccc2C(C)C)cc1 (stereo not drawn)	5.6%
COc1ccc(C2c3c(-c4ccccc4O)n[nH]c3C(=O)N2Cc2ccco2)cc1OC (stereo not drawn)	-6.4%
COc1ccc(-c2ccc(-c3nnc(Cc4ccc(OC)c(OC)c4)o3)cc2)cc1	-4.2%
O=C(CC12CC3CC(CC(C3)C1)C2)NC(=S)NCc1ccccc1	53%
